# Measured values published in ChEMBL document CHEMBL3988442, “University of Dundee, Small-Polar-MMV Screening Library” (2021).
# The whole screen tested about 69,000 compounds, of which about 950 (1.4%) showed an effect of 50% or more. This is one part of a sample in which strong results are shown more often than they occur.
# Test system: Mycobacterium tuberculosis
# Test: Cornell M. t heat shock assay; also: in the data most compounds retested in dose-response had high values
# Type: functional, organism-based
# Parameters: dose or concentration left out as unconfirmed
row,SMILES,Percent Effect
1,Cc1cc(C(=O)Nc2cc(C3CC3)n[nH]2)c2c(C)nn(C)c2n1,28.31%
2,COCCN1CCc2cc(C(=O)NC(C)C)c(NCC3CC3)nc2CC1.O=C(O)C(F)(F)F.O=C(O)C(F)(F)F,-25.1%
3,CN1CCN(c2nc(-c3cnn(C)c3)cs2)CC1,-2.615%
4,Cc1nc(CN2CCO[C@H]3[C@@H](OCc4cccnc4)CC[C@@H]32)cs1.O=C(O)C(F)(F)F.O=C(O)C(F)(F)F,-27.98%
5,Cc1cc(CNc2cncc(C(=O)N(C)C)n2)c2[nH]c(C)c(C)c2c1,-11.36%
6,Cc1nc(CN2C[C@@H]3CN(C(=O)C4CC4)C[C@@H]3C2=O)cs1.O=C(O)C(F)(F)F,-7.229%
7,CCc1cc(CN2C[C@H]3CC[C@@H]2CN(C2Cc4ccccc4C2)C3)on1,30.93%
8,CN(C)CCO[C@@H]1CC[C@H]2[C@H]1OCCN2C(=O)COc1ccccc1.O=C(O)C(F)(F)F,10.1%
9,CCn1nc(C)c(CN(CCCN(C)C)Cc2ccccn2)c1C,-9.336%
10,O=C(CN1C[C@H]2CC[C@@H]1CN(Cc1ccccn1)C2)Nc1ccccc1,12.62%
11,Cc1nc(CNCc2cccc(OC34CCCN(CC3)C4)c2)n[nH]1 (centres undefined),-9.099%
12,COc1ccccc1CN1CCc2c(nc(-c3ccccn3)[nH]c2=O)C1,93.29%
13,Cn1ncc2c(=O)[nH]c(CN3CCCC3c3ccsc3)nc21 (centres undefined),-12.54%
14,Cc1cccc(CN2CC[C@@H]3[C@@H]2CCN3Cc2cccs2)n1.O=C(O)C(F)(F)F.O=C(O)C(F)(F)F,-14.73%
15,Cl.O=C(Nc1nc2c(s1)CNCC2)NC1CCCC1,102.9%
16,O=C(O)C(F)(F)F.c1cnc(NC2COC3(CCN(Cc4cc[nH]n4)CC3)C2)nc1 (centres undefined),-22.6%
17,O=C(O)C(F)(F)F.O=C(O)C(F)(F)F.c1cncc(CN2CC[C@H]3O[C@@H](COCC4CCOCC4)CC[C@H]32)c1,-5.632%
18,Cc1cnn(CC2CCCN2CC(=O)Nc2cc(C)nn2C)c1 (centres undefined),19.4%
19,Cc1ncsc1CN1C[C@@H]2COC[C@]2(CNC(=O)c2ccccc2)C1.O=C(O)C(F)(F)F,-24.18%
20,Cc1nc(CN2CCC3(CCCN(Cc4cccnc4)C3)C2=O)cs1.O=C(O)C(F)(F)F.O=C(O)C(F)(F)F.O=C(O)C(F)(F)F (centres undefined),-21.24%
21,CN(C)c1cccc(CNC(=O)Nc2ccc3[nH]nnc3c2)n1,-8.207%
22,COc1cc(-c2cc(NC3CCCC3)nc3[nH]ccc23)nc(N)n1,101.075%
23,CC(C1CCN(Cc2ccccc2OC(F)F)CC1)N1CCOCC1 (centres undefined),90.2%
24,Cc1nc(C)n(CC2CCCN(CC(=O)Nc3nnc(C)s3)C2)n1 (centres undefined),-28.96%
25,CNc1cc(C)nc(NCc2cc(C)cc3c(C)c(C)[nH]c23)n1,35.24%
26,O=C1OC2(CCN(C(=O)C3NCCc4[nH]cnc43)CC2)c2ccccc21 (centres undefined),26.76%

row,SMILES,Percent Effect
1,CC(C)CC(NCc1ccsc1)c1ccccn1 (centres undefined),95.2%
2,COCCN(C)C1COC2(CCN(Cc3cccc(F)c3)CC2)C1.O=C(O)C(F)(F)F.O=C(O)C(F)(F)F (centres undefined),-38.12%
3,CC(C)c1noc(CS(=O)(=O)Cc2nc(C(C)C)no2)n1,-44.125%
4,CCn1cc2c(n1)CN(Cc1nccs1)CC2COCC1CC1.O=C(O)C(F)(F)F (centres undefined),3.982%
5,O=S(=O)(NCCNc1cc(-n2cccn2)ncn1)c1cccs1,-0.2009%
6,CN1CC(=O)N(c2cnn(C)c2)CC12CCN(Cc1cccnc1)C2.O=C(O)C(F)(F)F.O=C(O)C(F)(F)F.O=C(O)C(F)(F)F (centres undefined),-54.01%
7,CCN1CCC2(CCC(=O)N2Cc2cccc(C)n2)CC1.O=C(O)C(F)(F)F.O=C(O)C(F)(F)F,-30.9%
8,Cc1ccc(CN2C[C@@H]3CN(C(=O)c4cccn4C)C[C@@H]3C2)cc1.O=C(O)C(F)(F)F,-6.874%
9,O=C(O)C(F)(F)F.O=C([C@H]1C[C@H]2OCC[C@H]2N(C(=O)c2ccncc2)C1)N1CCCC1,-34.63%
10,CC1(C)Cc2cc(-c3cncn3CCNC3CCS(=O)(=O)C3)ccc2O1.Cl (centres undefined),8.949%
11,O=C(C1CC1)N1CC[C@@H]2[C@H](CC1)N(Cc1cccnc1)CCS2(=O)=O.O=C(O)C(F)(F)F.O=C(O)C(F)(F)F,-20.85%
12,COc1cccc(CN2CC(O)CN(S(C)(=O)=O)CC2=O)c1OC (centres undefined),29.18%
13,CCC(CNC(=O)c1ccc(=O)[nH]n1)N1CCc2ccccc2C1 (centres undefined),-4.669%
14,Br.Cc1ccc(N(CC(=O)c2ccc(Br)cc2)C2=NCCCCC2)cc1,103.6%
15,Cc1cnc(N2CC[C@H]3[C@@H]2CCC(=O)N3c2ccccc2)nc1.O=C(O)C(F)(F)F,36.02%
16,CC(C)CN1CC(O)CN(C(=O)c2cccc(C(F)(F)F)c2)CC1=O (centres undefined),3.734%
17,Cl.O=c1c2sccc2nc2n1CCN(Cc1cc(F)ccc1F)CC2,0.6259%
18,O=C(O)C(F)(F)F.O=C(O)C(F)(F)F.O=C(O)C(F)(F)F.O=C1CO[C@@H]2CN(Cc3ccncc3)C[C@H]2N1Cc1ccncc1,-33.4%
19,Cc1cccc(CN2CCCC2c2cccc(Nc3nccs3)n2)c1 (centres undefined),104%
20,O=C(c1cc(-c2ccn(CC3CC3)n2)n2ccccc12)N1CCOCC1,104.4%
21,COCc1cccc(S(=O)(=O)Nc2ncc(C)s2)c1,15.26%
22,CC(C)C[C@H](N)COc1cccc(F)c1Oc1ccccc1,5.666%
23,CC(=O)Nc1nccn1Cc1ccccc1Cl,63.7%
24,CN1CCCC2(CCN(Cc3cncn3C3CCCCC3)C2)C1=O (centres undefined),13.88%
25,Cc1ccc(CN2CC[C@@H]3OCCN(Cc4ccncc4)[C@H]3CC2)s1.O=C(O)C(F)(F)F.O=C(O)C(F)(F)F.O=C(O)C(F)(F)F,43.06%
26,COc1cc(CNCC(O)c2ccccc2)cc2c1OCO2.Cl (centres undefined),-7.292%

row,SMILES,Percent Effect
1,COc1cccc(CN2CC(O)CN(C(=O)C3CC3)CC2=O)c1OC (centres undefined),31.08%
2,O=C(N1CCCC1)N1CCOCC2(CCN(Cc3cccs3)C2)C1.O=C(O)C(F)(F)F (centres undefined),-28.46%
3,CCN1CCOCC2(CCCN(C(=O)c3ccncc3F)C2)C1.O=C(O)C(F)(F)F (centres undefined),-0.7478%
4,O=C(O)C(F)(F)F.O=C(c1ccno1)N1CCO[C@@H]2CC(COCc3ccccn3)C[C@H]21 (some centres undefined),1.135%
5,Cc1ccccc1C1CCCN1Cc1nc2c(cnn2C)c(=O)[nH]1 (centres undefined),-11.52%
6,COc1ccc(-c2noc(CNC(C)Cn3cccn3)n2)c(OC)c1 (centres undefined),-27.41%
7,O=C(CN1CCCC(c2ccn[nH]2)C1)Nc1nc2c(s1)CCC2 (centres undefined),104%
8,O=C(NC1CC1)c1cn(C2CCN(c3cc(C4CC4)ncn3)CC2)nn1,61.79%
9,CS(=O)(=O)N1CCOCC2(CCN(c3ccccn3)C2)C1.O=C(O)C(F)(F)F (centres undefined),-2.08%
10,CN1Cc2cc(F)ccc2N(CC(C)(C)O)CCC1=O,56.09%
11,Cc1cnn(CC2CCCCN2Cc2nc(N)c3ccccc3n2)c1 (centres undefined),92.62%
12,CSCCC1c2nc[nH]c2CCN1Cc1ccccc1C(F)(F)F (centres undefined),-11.51%
13,CC[C@@H]1N(Cc2ccc(C)o2)CCC[C@]12CCC(=O)N2CCOC.O=C(O)C(F)(F)F,-28.97%
14,Cc1cnc(NS(=O)(=O)c2ccccc2)s1,4.612%
15,CN(C)CCN1CCCC12CCN(C(=O)c1ccoc1)CC2.O=C(O)C(F)(F)F.O=C(O)C(F)(F)F,-7.317%
16,O=C(Nc1c(N2CCCC2)cccc1N1CCCC1)c1ccccn1,104.6%
17,O=C(O)C(F)(F)F.c1cc(CN2CCO[C@H]3[C@H](OCC4CCOCC4)CC[C@@H]32)co1,4.016%
18,N#Cc1cccc(CN2Cc3nccn3CC(COCC3CC3)C2)c1.O=C(O)C(F)(F)F (centres undefined),-23.01%
19,O=C(NCc1ccccn1)[C@@H]1COC[C@H]2CN(C3CCC3)C[C@H]21.O=C(O)C(F)(F)F.O=C(O)C(F)(F)F,3.202%
20,CCOCc1cnc2n1CCN(C(=O)c1ccoc1C)C2C (centres undefined),26.88%
21,CC(c1ccc(F)c(F)c1)N(C)CCS(=O)(=O)CCC(N)=O (centres undefined),53.46%
22,O=C(Nc1nccs1)C1CCCN1Cc1ccccn1 (centres undefined),103.1%
23,CN(C)C(c1ccccn1)[C@H]1CC[C@H](CNC(=O)C2CCCC2)CC1 (some centres undefined),5.9375%
24,Cc1cc(NCc2cccc(C#N)c2)ccc1Br,-0.9935%
25,Cc1cc(=O)n(CC(=O)NC(C)C)c(Nc2ccc(F)c(C)c2)n1,-7.671%
26,Cc1ccc(CN2CCn3c(CNC(=O)c4cccn4C)cnc3C2)s1.O=C(O)C(F)(F)F,7.209%

row,SMILES,Percent Effect
1,Clc1ccc2cccnc2c1CN1CCCC(Cn2cncn2)C1 (centres undefined),18.36%
2,O=C(O)C(F)(F)F.c1cnc(N2CCO[C@H]3[C@H](OCC4CCOCC4)CC[C@@H]32)nc1,52.27%
3,COc1c[nH]c(C(=O)Nc2nc(C)cs2)cc1=O,69.04%
4,COC[C@H]1CC[C@@H]2[C@@H](CCN2Cc2ccco2)O1.O=C(O)C(F)(F)F,-6.92%
5,O=C(O)C1(Oc2cccc(F)c2)CCN(C2CCOCC2)CC1,1.505%
6,CCSCCNc1cc(C)nc2c(C)c(C)nn12,105.5%
7,Cl.Cn1nc(C2CCCN(Cc3cccs3)C2)c2nccnc21 (centres undefined),1.565%
8,CC(C)CN1C[C@@H]2CN(C(=O)c3cccn3C)C[C@@H]2C1=O,1.08%
9,Cc1cc(=O)[nH]c(-n2nc(C)c(CCC(=O)Nc3nc(C)cs3)c2C)n1,95.61%
10,Cc1ccc(N2CC[C@H]3O[C@H](C(=O)N4CCCCO4)CC[C@H]32)nn1.O=C(O)C(F)(F)F,36.81%
11,CC(C)=CCN1C(=O)[C@H]2CC[C@@H]1CN(C(=O)CCc1n[nH]c(C)c1C)C2,-27.57%
12,Cn1ccnc1CN1CCC2(CC1)CCN(c1ccccc1)C2=O.O=C(O)C(F)(F)F,8.178%
13,O=C(O)C(F)(F)F.O=C(O)C(F)(F)F.O=C1CC[C@H]2[C@H](CCN2Cc2ccccn2)N1CC1CCOCC1,-34.7%
14,N#CC1CCCN(c2nc(-c3ccccc3)nc3c2CCNCC3)C1 (centres undefined),-9.181%
15,COCc1nnc(C(=O)N(C)Cc2ccc(OC)cc2)o1,51.18%
16,Cc1noc(COCC(=O)Nc2ccc(Br)c(C)n2)n1,3.251%
17,CCC(C)N1CCc2nc(N3CCCC3)nc(NC(C)C)c2C1 (centres undefined),-2.093%
18,O=C(O)C(F)(F)F.O=C(O)C(F)(F)F.O=C(c1cccc(F)c1)N1CCN2C[C@H](OCc3cccnc3)C[C@H]2C1,-1.159%
19,Cc1nccn1Cc1cccc(CNC(=O)c2ccn(C)c(=O)c2)c1,-21.74%
20,CCc1nc(CN2CCCN(Cc3noc(C4CC4)n3)CC2)cs1,67.89%
21,Cc1nc(CN2C(=O)C[C@H]3[C@H]2CCN3C2CCOC2)cs1.O=C(O)C(F)(F)F (some centres undefined),-20.37%
22,Cc1cc(NC2CCCN(Cc3ccc(F)cc3)C2)n2nc(C)cc2n1 (centres undefined),55.79%
23,O=C(CCC1CCCC1)N1CCC(c2cc3ncccc3c(O)n2)CC1,59.08%
24,CN(C)CCN1CCCC12CCN(C(=O)c1cccnc1)CC2.O=C(O)C(F)(F)F.O=C(O)C(F)(F)F,-6.366%
25,CC(=O)Nc1nc(-c2ccccc2)c[nH]1,-15.03%
26,CCc1cnc(N)nc1N[C@@H](C)c1ncccc1C,-10.37%
